Laboratory results taken from PubChem BioAssay (NCI).
Several values for one entry are separate records, joined by “and”; a condition that tells them apart may be missing. Equal values may be shown once. Compounds without any hit were thinned out: in the full panel of roughly 83,000, 20% have a hit.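 Growth was measured after 48 h exposure to one concentration of compound in 96-well plates. Values under 10 count as active.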 Activity calls are given as the source filed them.

System: MDA-MB-468 breast
Experiment: NCI-60 one-dose screen, 48 h (100 = growth as untreated, 0 = no growth, -100 = all killed)
Settings: 10 µM unless noted

SMILES	growth
C1CCN(c2nc(N3CCCCC3)nc(N3CCOCC3)n2)CC1	107% (inactive)
CC(=O)OC1CCC2(C)C(CCC3C4CC=C(C(C)=O)C4(C)OC(=O)CC32)C1 (stereo not given)	-72.4% (active)
CC1=CC2c3oc(-c4ccccc4)c(C(=O)c4ccccc4)c3CNC2C=C1 (stereo not given)	97.7% (inactive)
COC(C(=O)[C@@H](O)[C@@H](C)O)[C@@H]1Cc2cc3cc(O[C@H]4C[C@@H](O[C@H]5C[C@@H](O)[C@H](O)C(C)O5)[C@H](O)C(C)O4)cc(O)c3c(O)c2C(=O)[C@H]1O[C@H]1C[C@@H](O[C@H]2C[C@@H](O[C@H]3C[C@@H](OC)[C@H](O)C(C)O3)[C@@H](O)C(C)O2)[C@H](O)C(C)O1 (stereo not given in full)	59.3% (inactive)
COc1ccc(OC)c(/C=C/C(=O)N/N=C/c2ccccc2)c1	28.1% (inactive)
Clc1ccc2c(NCCCCNc3nc(N4CCCCC4)nc4ccccc34)ccnc2c1	7.06% (active)
CCN(C(=O)c1ccc2c3c(cccc13)C=C2)c1ccccc1	84.3% (inactive)
COc1ccc(-n2cnc3c(sc4ncc(Cl)cc43)c2=O)cc1	93.1% (inactive)
COc1cnccc1-c1nc2ccc3[nH]ncc3c2c2c1CCCC2	39.6% (inactive)
C#Cc1ccc(-n2c(/C=C/c3ccc(C(F)(F)F)cc3)nc3ncccc3c2=O)cc1	-9.87% (active)
COc1cc(/C=C/C(=O)c2cccnc2Nc2ccc(F)cc2)cc(OC)c1OC	16.3% (inactive)
Cn1cc(-c2csc(-c3cn(C)c4ncccc34)n2)c2cc(Br)cnc21	-28.4% (active)
O=C(CCCCCCNC(=O)C(O)(O)C(F)(F)F)Nc1ccc(-c2ccccc2)cc1	-10.5% (active)
COc1cc(CC#N)c([N+](=O)[O-])cc1OC	100% (inactive)
CCCCOC(=O)c1ccc(C(C)C)cc1	100% (inactive)
CNc1cc(C(=O)O)nc(NC)n1	95.5% (inactive)
Cc1nnc(NC/C=C/c2ccccc2)s1	106% (inactive) and 92% (inactive)
CCCCN1CCCn2c1nc1c2c(=O)n(CCC)c(=O)n1CCC	101% (inactive)
C=C1CCC2C(C)(CO)C(O)CCC2(C)C1CC(NCc1ccccc1)C1=CCOC1=O (stereo not given)	98.9% (inactive)
CC(Br)c1nc2ccccc2cc1C(N)=O (stereo not given)	105% (inactive)

SMILES	growth
COc1cc(/C=C2\CN(S(=O)(=O)c3ccccc3)C/C(=C\c3cc(CN4CCCCC4)c(O)c(OC)c3)C2=O)cc(CN2CCCCC2)c1O	53.2% (inactive)
COc1ccc(C=Nc2c(C(=O)Nc3cccc(Cl)c3C)sc3nc(C)c(C(=O)/C=C/c4ccc(OC)cc4)cc23)cc1	17.3% (inactive)
CC(C)CC(CC1=CCC2CC1C2(C)C)C1=C(O)C(C)(C)C(=O)C(C)(C)C1=O (stereo not given)	6.32% (active)
Nc1nc(N)c2c(n1)NC(c1ccc(F)cc1)C1CCc3ccccc3C1=N2 (stereo not given)	5.4% (active)
O=S(=O)(NCCNc1nccc(-c2c(-c3cccc(O)c3)nc3occn23)n1)c1ccccc1	88.4% (inactive)
Cn1ncc2c(Sc3ccc(Cl)cc3)ncnc21	92.2% (inactive)
C=CCn1c(SCC(=O)Nc2ccc(C(=O)/C=C/c3cc4cc(OC)ccc4nc3Cl)cc2)nnc1-c1ccc(Br)cc1	85.7% (inactive)
CCn1c2ccc(O)cc2c2c(C)c3c[n+](C)ccc3c(C)c21	-31.2% (active)
COc1ccc(C(=O)c2cc(OC)c(OC)c(OC)c2)cc1/C=C/C(=O)c1ccc(F)cc1	90.4% (inactive)
COc1cc(C)cc2oc3oc(=O)c(-c4csc(-c5cc6ccccc6oc5=O)n4)cc3c(=O)c12	102% (inactive)
COC(=O)CCCCCCN=Cc1c(O)c(O)c(C(C)C)c2cc(C)c(-c3c(C)cc4c(C(C)C)c(O)c(O)c(C=NCCCCCCC(=O)OC)c4c3O)c(O)c12	47.1% (inactive)
O=C1C=Cc2ccccc2/C1=C/c1[nH]c(=O)[nH]c1O	41.5% (inactive)
Cc1nc(-c2ccccc2O)ccc1C(=O)N=Nc1c(O)[nH]c2ccc(Br)cc12	90.2% (inactive)
COc1cc(/C=C2\CCCC3C2=Nc2ccccc2NC3c2cc(OC)c(OC)c(OC)c2)cc(OC)c1OC (stereo not given)	-6.85% (active)
Cc1ccc(OCCn2c(C)nn(-c3ccc(Cl)cc3)c2=O)cc1	124% (inactive)
Clc1ccc(N/N=C(/c2ccccc2)c2ccccn2)nc1	4.13% (active)
NCCCNc1nc2ccccc2c2c(=O)c3cccc(F)c3sc12	-11.3% (active)
N[C@H]1CN(C(=O)c2cc3cc(Br)c(F)c(F)c3[nH]2)C[C@@H]1O	106% (inactive)
CC(=O)CC1CCCC1c1ccc2ccccc2c1 (stereo not given)	101% (inactive)
COc1cc2cc3c(nc2cc1OC)CCN3Cc1ccc(NC(=O)Nc2cc(C(F)(F)F)cc(C(F)(F)F)c2)cc1	52.9% (inactive)
